Laboratory results published in PubChem BioAssay (NCATS).
Results filed as inconclusive are left out. Entries that show only a call come without a potency. Some structures have more than one record in an assay (separate samples or runs), and their calls can disagree. Active and inactive are the calls of the source. Calls come from the whole dose curve; as a rule, active = well fitted curve in the direction sought with a large enough effect; inconclusive = small, poorly fitted or top-dose-only effect, or another doubt; inactive = no such curve, though single readings can be large; an effect the other way counts as inactive or inconclusive.

How the values were obtained:
Es-2 = test: Primary qHTS to identify gynecologic anti-cancer compounds using libraries of approved drugs and bioactive compounds (AID 1345084); settings: Gynecologic cancer cell panel viability, ATPlite luminescence, 48 h; series mostly up to 57.5 µM; note: nearly all actives have a fitted effect of over 55% in size
How it was run: (§1)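 Cell viability after 48 h drug treatment, ATPlite luminescence readout; five doses.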

HeLa = test: as above; settings: Gynecologic cancer cell panel viability, ATPlite luminescence, 48 h; series mostly up to 57.5 µM
How it was run: as §1

Hek293T = test: as above; settings: Gynecologic cancer cell panel viability, ATPlite luminescence, 48 h, control line for the selectivity index; series mostly up to 57.5 µM
How it was run: as §1

JEG-3 = test: as above; settings: Gynecologic cancer cell panel viability, ATPlite luminescence, 48 h; series mostly up to 57.5 µM
How it was run: as §1

OV90 = test: as above; settings: Gynecologic cancer cell panel viability, ATPlite luminescence, 48 h; series mostly up to 57.5 µM
How it was run: as §1

PA-1 = test: as above; settings: Gynecologic cancer cell panel viability, ATPlite luminescence, 48 h; series mostly up to 57.5 µM
How it was run: as §1

SKOV3 = test: as above; settings: Gynecologic cancer cell panel viability, ATPlite luminescence, 48 h; series mostly up to 57.5 µM
How it was run: as §1

Tov-21-G = test: as above; settings: Gynecologic cancer cell panel viability, ATPlite luminescence, 48 h; series mostly up to 57.5 µM
How it was run: as §1

Tov112D = test: as above; settings: Gynecologic cancer cell panel viability, ATPlite luminescence, 48 h; series mostly up to 57.5 µM
How it was run: as §1

[1] = Drug repurposing screens with cells derived from glioblastoma tumor samples (AID 1345199); settings: GBM patient neurospheres viability, ATP luminescence, 48 h; note: nearly all actives have a fitted effect of over 40% in size
How it was run: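 Primary testing used CD133+ neurospheres from four GBM patients, seven concentrations, 48 h exposure and ATP-based viability; confirmation added three slower-growing patient lines.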

[2] = at 45.9 µM (top of the series), tumour line B
[3] = at 45.9 µM (top of the series), tumour line D
[4] = at 46 µM (top of the series), tumour line A
Potency is the fitted concentration of half-maximal effect.

Row | Structure (SMILES) | Potency (Es-2) | Potency (HeLa) | Potency (Hek293T) | Potency (JEG-3) | Potency (OV90) | Potency (PA-1) | Potency (SKOV3) | Potency (Tov-21-G) | Potency (Tov112D) | activity, negative = cell killing [1, 2] | activity, negative = cell killing [1, 3] | Potency ([1]; tumour line A) | Potency ([1]; tumour line B) | activity, negative = cell killing ([1]; at 21.2 µM (top of the series), tumour line B) | activity, negative = cell killing ([1]; at 21.2 µM (top of the series), tumour line D) | activity, negative = cell killing [1, 4]
1 | CC(=O)[C@H]1CC[C@H]2[C@@H]3CC[C@H]4C[C@](C)(O)CC[C@]4(C)[C@H]3CC[C@]12C | inactive | inactive | inactive | inactive | inactive | inactive | inactive | inactive | inactive | -20.7% (inactive) |  |  |  |  |  | 
2 | CCCN1CCC[C@@H]2Cc3nc(N)ncc3C[C@H]21 | inactive | inactive | inactive | inactive | inactive | inactive | inactive | inactive | inactive | -7.67% (inactive) | -0.18% (inactive) |  |  |  |  | 
3 | O=C(O)C(=O)c1cn(Cc2ccccc2)c2ccc(-c3ccc(OC(F)(F)F)cc3)cc12 | inactive | inactive | inactive | inactive | inactive | inactive | inactive | inactive | inactive |  |  |  |  |  |  | 
4 | O=C(O)c1ccc2[nH]cc(CCCCN3CC=C(c4ccccc4)CC3)c2c1 | inactive | inactive | inactive | inactive | inactive | inactive | inactive | inactive | inactive | -0.385% (inactive) | -15.3% (inactive) |  |  |  |  | 
5 | CC[C@@H](CO)NC(=O)[C@@H]1C=C2c3cccc4c3c(cn4C)C[C@H]2N(C)C1 | inactive | inactive | inactive | inactive | inactive | inactive | inactive | inactive | inactive |  |  | 35.5 µM (active) | 17.8 µM (active) |  |  | 
6 | Cc1ccc(S(=O)(=O)N[C@@H](CCCCN)C(=O)CCl)cc1 | inactive | inactive | inactive | inactive | inactive | inactive | inactive | inactive | inactive | -22.5% (inactive) |  |  |  |  |  | 
7 | O=C1NCN(c2ccccc2)C12CCN(CC1COc3ccccc3O1)CC2 (stereo not given) | inactive | inactive | inactive | inactive | inactive | inactive | inactive | inactive | inactive | -6.74% (inactive) |  | 12.6 µM (active) |  |  |  | 
8 | O=[N+]([O-])c1cc([As](=O)(O)O)ccc1O | inactive | inactive | inactive | inactive | inactive | inactive | inactive | inactive | inactive |  |  |  |  |  |  | 
9 | CN(C)[C@@H]1C(=O)C(C(N)=O)=C(O)[C@@]2(O)C(=O)C3=C(O)c4c(O)cccc4[C@@](C)(O)[C@H]3C[C@@H]12 | inactive | inactive | inactive | inactive | inactive | inactive | inactive | inactive | inactive |  |  |  |  | -16.2% (inactive) | -21.5% (inactive) | 
10 | N[C@@H]1C[C@H]1c1ccccc1 | inactive | inactive | inactive | inactive | inactive | inactive | inactive | inactive | inactive | -7.72% (inactive) | -6.02% (inactive) |  |  |  |  | 
11 | NCCc1cc(O)c(O)cc1O | inactive | inactive | inactive | inactive | inactive | inactive | inactive | inactive | inactive | -19% (inactive) | -22% (inactive) |  |  |  |  | 
12 | C[C@]12CCC(=O)C(O)=C1CC[C@@H]1[C@@H]2CC[C@]2(C)C(=O)CC[C@@H]12 | inactive | inactive | inactive | inactive | inactive | inactive | inactive | inactive | inactive |  |  |  |  |  |  | 
13 | C=CCN1CC[C@]23c4c5ccc(O)c4O[C@H]2C(=O)CC[C@@]3(O)[C@H]1C5 | inactive | inactive | inactive | inactive | inactive | inactive | inactive | inactive | inactive |  | -22.2% (inactive) |  |  |  |  | 15.9% (inactive)
14 | CN1C(=S)CN=C(c2ccccc2)c2cc(Cl)ccc21 | inactive | inactive | inactive | inactive | inactive | inactive | inactive | inactive | inactive | -24.8% (inactive) | -20.4% (inactive) |  |  |  |  | 
15 | CC(C)(C)NCC(O)c1cc(Cl)c(N)c(Cl)c1 (stereo not given) | inactive | inactive | inactive | inactive | inactive | inactive | inactive | inactive | inactive | -4.05% (inactive) | -25.9% (inactive) |  |  |  |  | 
16 | C=C1CC[C@@]2(O)[C@H]3Cc4ccc(O)c5c4[C@@]2(CCN3CC2CC2)[C@H]1O5 | inactive | inactive | inactive | inactive | inactive | inactive | inactive | inactive | inactive | -11% (inactive) | 5.06% (inactive) |  |  |  |  | 
17 | CC(C)NCC(O)c1ccccc1Cl (stereo not given) | inactive | inactive | inactive | inactive | inactive | inactive | inactive | inactive | inactive | -16.7% (inactive) | -18.1% (inactive) |  |  |  |  | 
18 | Clc1cccc(N2CCNCC2)c1 | inactive | inactive | inactive | inactive | inactive | inactive | inactive | inactive | inactive | -20% (inactive) |  | 35.5 µM (active) |  |  |  | 
19 | Oc1cccc2cccnc12 | inactive | inactive | inactive | inactive | inactive | inactive | inactive | inactive | inactive | -22.3% (inactive) | -9.58% (inactive) |  |  |  |  | 

Row | Structure (SMILES) | Potency (Es-2) | Potency (HeLa) | Potency (Hek293T) | Potency (JEG-3) | Potency (OV90) | Potency (PA-1) | Potency (SKOV3) | Potency (Tov-21-G) | Potency (Tov112D) | activity, negative = cell killing [1, 2] | activity, negative = cell killing [1, 3] | Potency ([1]; tumour line A) | Potency ([1]; tumour line B) | activity, negative = cell killing ([1]; at 21.2 µM (top of the series), tumour line B) | activity, negative = cell killing ([1]; at 21.2 µM (top of the series), tumour line D) | activity, negative = cell killing [1, 4]
20 | CCCC(C)(COC(N)=O)COC(=O)NC(C)C (stereo not given) | inactive | inactive | inactive | inactive | inactive | inactive | inactive | inactive | inactive | -7.57% (inactive) | -17.6% (inactive) |  |  |  |  | 
21 | CCCN1CCC[C@@H]2Cc3[nH]ncc3C[C@H]21 | inactive | inactive | inactive | inactive | inactive | inactive | inactive | inactive | inactive | -3.57% (inactive) | -3.31% (inactive) |  |  |  |  | 
22 | Cn1c(CCCC(=O)O)nc2cc(N(CCCl)CCCl)ccc21 | inactive | inactive | inactive | inactive | inactive | inactive | inactive | inactive | inactive | -8.98% (inactive) | -16.3% (inactive) |  |  |  |  | 
23 | CCN(C(C)=O)c1cccc(-c2ccnc3c(C#N)cnn23)c1 | inactive | inactive | inactive | inactive | inactive | inactive | inactive | inactive | inactive | -13.5% (inactive) | -2.81% (inactive) |  |  |  |  | 
24 | COC[C@@H](NC(C)=O)C(=O)NCc1ccccc1 | inactive | inactive | inactive | inactive | inactive | inactive | inactive | inactive | inactive |  |  |  |  |  |  | 
25 | NCC(O)c1ccc(O)cc1 (stereo not given) | inactive | inactive | inactive | inactive | inactive | inactive | inactive | inactive | inactive | -12.4% (inactive) | -9.81% (inactive) |  |  |  |  | 
26 | CC(=O)[C@H]1CC[C@H]2[C@@H]3CC[C@H]4C[C@H](O)CC[C@]4(C)[C@H]3C(=O)C[C@]12C | inactive | inactive | inactive | inactive | inactive | inactive | inactive | inactive | inactive | -8.44% (inactive) | -5.23% (inactive) |  |  |  |  | 
27 | O=C1CC[C@@]2(O)[C@H]3Cc4ccc(O)c5c4[C@@]2(CCN3CC2CC2)[C@H]1O5 | inactive | inactive | inactive | inactive | inactive | inactive | inactive | inactive | inactive | 1.04% (inactive) | -3.21% (inactive) |  |  |  |  | 
28 | O=c1[nH]c2ccccc2n1CCCN1CCC(n2c(=O)[nH]c3cc(Cl)ccc32)CC1 | inactive | inactive | inactive | inactive | inactive | inactive | inactive | inactive | inactive | -24.9% (inactive) |  | 2.82 µM (active) |  |  |  | 
29 | Cc1ccc2c(c1)C1CN(C)CCC1N2 (stereo not given) | inactive | inactive | inactive | inactive | inactive | inactive | inactive | inactive | inactive | -7.68% (inactive) | -17.4% (inactive) |  |  |  |  | 
30 | Cc1cccc(C)c1NC1=NCCCS1 | inactive | inactive | inactive | inactive | inactive | inactive | inactive | inactive | inactive | -12.3% (inactive) |  | 17.8 µM (active) |  |  |  | 
31 | C[C@]12C/C(=C/O)C(=O)C[C@@H]1CC[C@@H]1[C@@H]2CC[C@@]2(C)[C@H]1CC[C@]2(C)O | inactive | inactive | inactive | inactive | inactive | inactive | inactive | inactive | inactive | -10.4% (inactive) | -15.9% (inactive) |  |  |  |  | 
32 | CC(O)(CS(=O)(=O)c1ccc(F)cc1)C(=O)Nc1ccc(C#N)c(C(F)(F)F)c1 (stereo not given) | inactive | inactive | inactive | inactive | inactive | inactive | inactive | inactive | inactive |  |  |  |  |  |  | 
33 | Oc1cc(Cl)ccc1Oc1ccc(Cl)cc1Cl | inactive | 44.7 µM (active) and inactive | inactive | inactive | inactive | inactive | 35.5 µM (active) and inactive | inactive | inactive |  |  |  |  |  |  | -27.9% (inactive)
34 | O=c1oc2ccccc2c(O)c1C(CC(O)c1ccc(-c2ccc(Br)cc2)cc1)c1ccccc1 (stereo not given) | inactive | inactive | inactive | inactive | inactive | inactive | inactive | inactive | inactive | -19.7% (inactive) |  |  |  |  |  | 
35 | CC[N+](CC)(CC)CC | inactive | inactive | inactive | inactive | inactive | inactive | inactive | inactive | inactive | -10.8% (inactive) | -7.23% (inactive) |  |  |  |  | -23.7% (inactive)
36 | NP(N)(=O)NC(=O)c1ccc(F)cc1 | inactive | inactive | inactive | inactive | inactive | inactive | inactive | inactive | inactive | -10% (inactive) | -14.8% (inactive) |  |  |  |  | -25.8% (inactive)
37 | CC(C)(N)Cc1ccc(Cl)cc1 | inactive | inactive | inactive | inactive | inactive | inactive | inactive | inactive | inactive | -10.8% (inactive) | -8.85% (inactive) |  |  |  |  | 
